Data: PubChem BioAssay (NCATS)
Inconclusive results are not listed. Calls of active or inactive are those of the source. Unless noted, calls follow the shape of the dose curve; as a rule, active = well fitted curve in either direction with a large enough effect (not every such curve was filed as active); inconclusive = small, poorly fitted or top-dose-only effect, or another doubt; inactive = flat fitted curve, though single readings scatter.

Key:
[1] = molecular target: Lysosomal acid glucosylceramidase (Homo sapiens) (UniProt P04062); experiment: Glucocerebrosidase-p2 (AID 348; in the data active = potency below about 10 µM; also: potency is read from the fitted curve at half-maximal effect); conditions: purified GBA, blue fluorogenic substrate, 40 min
How it was run: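 Normal human glucocerebrosidase (0.2 nM) with blue fluorogenic substrate (80 uM final) in citrate/phosphate pH 5.9 with 10mM sodium taurocholate, 0.01% tween-20; 40 min RT, NaOH/glycine stop; fluorescence Ex 365/Em 440; AC50 from a titration from 0.6 nM upwards.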

[2] = AP1 Signaling Pathway (AID 357); conditions: ME-180 AP-1-bla reporter, EGF-induced, beta-lactamase ratio, 5 h; at 7.69 µM (top of the series) unless noted;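 also: ME-180 reporter cells stimulated with EGF at its EC50 level; % is scaled to controls: 0 for no effect and ±100 for the full control effect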
How it was run: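 Beta-lactamase reporter under AP-1 response element, ME-180 background. Stimulus: EC50 EGF. Compound exposure 5 h, 37 °C. Detection: CCF4, 2.5 h RT, 460/530 nm. Values: AC50 from titration.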

[3] = NFAT Signaling Pathway (AID 444); conditions: Jurkat NFAT-bla M1, carbachol, beta-lactamase ratio, 5 h; at 7.69 µM (top of the series) unless noted;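 also: carbachol stimulus at about its EC50 of 1 µM final; % is scaled to controls: 0 for no effect and ±100 for the full control effect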
How it was run: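 Jurkat cells with NFAT-driven β-lactamase reporter and co-expressed M1 receptor, stimulated with carbachol (final 1 uM, ~EC50), compound titration, 5 h at 37 °C. CCF4 loaded 1 h at RT; 460/530 nm ratio gave %activity and AC50.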

[4] = Stat Signaling Pathway (AID 446); conditions: ME-180 SIE beta-lactamase reporter, IL-6 stimulated, 5 h; at 7.69 µM (top of the series) unless noted;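 also: ME-180 cervical cancer cells given 40 pM IL-6 alongside compound; SIE-controlled beta-lactamase reporter measured as 460/530 nm FRET emission ratio; % is scaled to controls: 0 for no effect and ±100 for the full control effect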
How it was run: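 Emission at 460 and 530 nm (excitation 405 nm) reports SIE-controlled beta-lactamase in ME-180 cells. Cells received compound with 40 pM IL-6 for 5 hrs at 37 C; data scaled between 300 pM IL-6 and 125 nM JAK-inhibitor controls.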

[5] = molecular target: Glucocorticoid receptor (Homo sapiens) (UniProt P04150); experiment: GR-EFC Redistribution (AID 451; calls by dose curve; also: potency is read from the fitted curve at half-maximal effect); conditions: CHO-K1 GR-EFC translocation, beta-gal luminescence, 2 h
How it was run: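 CHO-K1 cells expressing nuclear EA and GR-ED fragments of b-gal; compounds titrated up to 46 uM final, 2 h at 37 C. GR nuclear translocation read as complemented b-gal luminescence after 1 h RT detection.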

[6] = molecular target: Mitogen-activated protein kinase 10 (Mus musculus) (UniProt Q61831); experiment: JNK3 AlphaScreen Assay (AID 530); conditions: JNK3 lysate, c-Jun phosphorylation; series mostly up to 57.1 µM;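 also: kinase came from lysate of stimulated human HepG2 cells; signal reports phosphorylation of biotinylated GST-cJun 1-79 at Ser73 with 10 µM ATP; % is scaled to controls: 0 for no effect and ±100 for the full control effect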
How it was run: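 Activity was read by AlphaScreen after JNK3-containing HepG2 lysate (cytokine pre-activated) phosphorylated biotinylated GST-cJun with 10 uM ATP at room temperature. Phospho-Ser73 cJun antibody with Protein-A acceptor beads provided detection.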

[7] = molecular target: 3',5'-cyclic-AMP phosphodiesterase 4B (Homo sapiens) (UniProt Q07343); experiment: qHTS Assay for Inhibitors of PDE-IV (AID 607; active = well fitted activation curve with a large enough effect in the main read-out, with a control signal flat, not every such curve was filed as active; also: % of control where 0% means no effect); conditions: HEK293 ACTOne CNG channel cells, membrane potential fluorescence; series mostly up to 22.9 µM
How it was run: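 The readout is membrane depolarisation from a cAMP-sensing CNG channel, detected with a potential dye at ex 535/em 590. Cells were HEK293-derived (endogenous PDE-IV) at 1000 cells/well, titrated up to 22.9 uM final.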

[8] = qHTS Assay for Identification of Small Molecule Agonists for Hypoxia Response Element Signaling Pathway (AID 914; active = well fitted activation curve with a large enough effect in the signal ratio, with a control signal flat, not every such curve was filed as active; the % refers to the signal ratio; also: % of control where 0% means no effect); conditions: ME-180 (cervical carcinoma) HRE-bla reporter, beta-lactamase ratio, CoCl2, 17 h; activation: stronger effect = higher value
How it was run: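 Read-out: CCF4 FRET ratio of 460nm to 530nm emission (excitation 405nm) after 2.5 hours at room temperature, taken from HRE-bla ME-180 cells that had been exposed to compound and EC50 CoCl2 for 17 hours.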

[9] = qHTS Assay for Lipid Storage Modulators (AID 1519; calls by dose curve); conditions: Drosophila S3 cells, BODIPY lipid droplet/cell ratio, laser cytometry, cells loaded with oleic acid; for activity change, negative = inhibition: at 57.5 µM (top of the series)
How it was run: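 Cells seeded at 5,000 per well were treated with compounds over a concentration series and loaded with oleic acid (400 uM, as added). Lipid droplet fluorescence (488 nm excitation, 500-530 nm channel) was read by laser-scanning cytometry and normalized to 20 uM Triacsin C.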

[10] = Primary qHTS for small molecule stabilizers of the endoplasmic reticulum resident proteome: Secreted ER Calcium Modulated Protein (SERCaMP) assay (AID 1508630; active = well fitted curve in the direction sought with a large enough effect; an effect the other way counts as inactive or inconclusive; also: % is scaled to controls: 0 for no effect and ±100 for the full control effect); conditions: SH-SY5Y GLuc-SERCaMP (Gaussia luciferase released on ER calcium loss) secretion, thapsigargin, luminescence; series mostly up to 38.4 µM
How it was run: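 The SH-SY5Y reporter protocol was run at 3 concentrations up to 38.3 uM (primary) or 11 concentrations (follow-up): 16 h compound, 100 nM thapsigargin for 4 h, then extracellular luciferase luminescence.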

[11] = molecular target: Cytochrome P450 1A2 (Homo sapiens) (UniProt P05177); experiment: p450-cyp1a2 (AID 410; calls by dose curve; also: potency is read from the fitted curve at half-maximal effect); conditions: recombinant CYP1A2, luciferin-ME demethylation, luminescence; series mostly up to 57 µM
How it was run: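 O-Demethylation of luciferin 6' methyl ether by human CYP1A2 is monitored as luciferase luminescence. Substrate sits at Km (100uM); enzyme is 20nM. Values are scaled to 57 uM furafylline as maximal inhibition.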

[12] = molecular target: Glucocorticoid receptor (Homo sapiens) (UniProt P04150); experiment: GR-GFP Redistribution (AID 450;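 active = compounds whose dose series gives a full or clear partial fitted curve of increased nuclear translocation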; also: potency is read from the fitted curve at half-maximal effect); conditions: U2OS GR-GFP nuclear translocation, laser cytometry, 2 h
[13] = molecular target: Cytochrome P450 3A4 (Homo sapiens) (UniProt P08684); experiment: qHTS Assay for Activators of Cytochrome P450 3A4 (AID 885; active = well fitted curve in the direction sought with a large enough effect; an effect the other way counts as inactive or inconclusive; also: nearly all actives have a fitted effect of over 65% in size); conditions: recombinant CYP3A4, Luciferin-PPXE luminescence, 60 min; series mostly up to 57.1 µM
How it was run: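 Activators are scored by enhanced luminescence from CYP3A4 conversion of luciferin-PPXE (25uM, equal to KM) to luciferin, after 60 min at RT with an NADPH-regenerating system.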

[14] = molecular target: Cytochrome P450 2C19 (Homo sapiens) (UniProt P33261); experiment: qHTS Assay for Inhibitors and Substrates of Cytochrome P450 2C19 (AID 899; active = well fitted curve in the direction sought with a large enough effect; an effect the other way counts as inactive or inconclusive; also: potency is read from the fitted curve at half-maximal effect; nearly all actives have a fitted effect of over 60% in size); conditions: recombinant CYP2C19, luciferin-H EGE luminescence; series mostly up to 57.1 µM
How it was run: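 Signal comes from luciferase acting on luciferin released by CYP2C19-mediated hydroxylation of Luciferin-H EGE, 10uM (KM). Assay mix: 5nM enzyme, 50mM KPO4; 60 min at 37C with NADPH regeneration. Data normalized against 57uM ketoconazole.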

[15] = Confirmation and Secondary Assay for Modulators of Hemoglobin Beta Chain Splicing at IVS2 654 locus (AID 910; active = well fitted curve in the direction sought with a large enough effect; an effect the other way counts as inactive or inconclusive;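 also: HeLa cells stably carrying EGFP split by mutant beta-globin IVS2-654 intron; % of control where 0% means no effect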); conditions: HeLa EGFP-654 splicing reporter, GFP fluorescence, 48 h; series mostly up to 38.3 µM
How it was run: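 HeLa cells stably expressing EGFP interrupted by β-globin IVS2-654 intron, seeded overnight in Opti-MEM/2% FCS, then treated 2 days at 37 °C. Restored splicing read as total peak GFP intensity per well by laser scanning cytometry (488 nm excitation, 500–520 nm emission); 500 nM antisense PNA as control.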

[16] = Confirmation and Secondary Assay for Modulators of Hemoglobin Beta Chain Splicing at IVS2 705 locus (AID 930; active = well fitted curve in the direction sought with a large enough effect; an effect the other way counts as inactive or inconclusive;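 also: HeLa cells stably expressing the EGFP-705 splicing reporter; GFP fluorescence per well restored by corrected splicing of the IVS2-705 intron in EGFP; % of control where 0% means no effect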); conditions: HeLa EGFP-705 splicing reporter, GFP fluorescence, 48 h; series mostly up to 38.3 µM
How it was run: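 HeLa EGFP-705 reporter; 500 cells/well, o/n 37C 5% CO2; cpd 2 d; 488 ex/500-520 em laser scan; total peak GFP intensity/well. Ref: 500 nM […] antisense PNA.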

[17] = molecular target: Ubiquitin carboxyl-terminal hydrolase 1 (Homo sapiens) (UniProt O94782); experiment: Inhibitors of USP1/UAF1: Pilot qHTS (AID 504865; active = well fitted curve in the direction sought with a large enough effect; an effect the other way counts as inactive or inconclusive;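 also: rhodamine fluorescence freed from ubiquitin-rhodamine substrate followed over time; top concentration of the series differs between compounds; % is scaled to controls: 0 for no effect and ±100 for the full control effect; nearly all actives have a fitted effect of over 35% in size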); conditions: purified USP1/UAF1, Ub-rhodamine cleavage fluorescence; series mostly up to 54.9 µM
How it was run: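 In 50mM HEPES pH 7.8 containing 0.5mM EDTA, 1mM TCEP, 0.1 mg/ml BSA and 0.01% Tween-20, 1nM USP1/UAF1 is exposed to compound for 15 min, then Ub-Rho (150nM final) is added and fluorescence is read over time.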

[18] = measured here: cell count channel max response
[19] = measured here: lipid channel max response

Chain of Lysosomal acid glucosylceramidase (Homo sapiens) (P04062 whole entry, looked up): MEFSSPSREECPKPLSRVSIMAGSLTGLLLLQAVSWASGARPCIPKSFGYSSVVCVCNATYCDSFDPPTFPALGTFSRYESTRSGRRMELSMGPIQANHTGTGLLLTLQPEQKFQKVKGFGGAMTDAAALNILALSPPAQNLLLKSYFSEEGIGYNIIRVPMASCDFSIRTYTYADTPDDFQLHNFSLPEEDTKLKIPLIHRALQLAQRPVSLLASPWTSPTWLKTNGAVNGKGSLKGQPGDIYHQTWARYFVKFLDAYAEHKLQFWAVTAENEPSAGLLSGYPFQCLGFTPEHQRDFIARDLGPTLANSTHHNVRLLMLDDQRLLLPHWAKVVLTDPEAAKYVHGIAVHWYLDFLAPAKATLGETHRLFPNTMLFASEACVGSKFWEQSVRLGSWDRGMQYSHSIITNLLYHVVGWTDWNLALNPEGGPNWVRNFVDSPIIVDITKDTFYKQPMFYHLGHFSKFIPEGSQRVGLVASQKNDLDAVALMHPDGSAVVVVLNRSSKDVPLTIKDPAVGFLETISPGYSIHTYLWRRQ
Chain of 3',5'-cyclic-AMP phosphodiesterase 4B (Homo sapiens) (Q07343 whole entry, looked up): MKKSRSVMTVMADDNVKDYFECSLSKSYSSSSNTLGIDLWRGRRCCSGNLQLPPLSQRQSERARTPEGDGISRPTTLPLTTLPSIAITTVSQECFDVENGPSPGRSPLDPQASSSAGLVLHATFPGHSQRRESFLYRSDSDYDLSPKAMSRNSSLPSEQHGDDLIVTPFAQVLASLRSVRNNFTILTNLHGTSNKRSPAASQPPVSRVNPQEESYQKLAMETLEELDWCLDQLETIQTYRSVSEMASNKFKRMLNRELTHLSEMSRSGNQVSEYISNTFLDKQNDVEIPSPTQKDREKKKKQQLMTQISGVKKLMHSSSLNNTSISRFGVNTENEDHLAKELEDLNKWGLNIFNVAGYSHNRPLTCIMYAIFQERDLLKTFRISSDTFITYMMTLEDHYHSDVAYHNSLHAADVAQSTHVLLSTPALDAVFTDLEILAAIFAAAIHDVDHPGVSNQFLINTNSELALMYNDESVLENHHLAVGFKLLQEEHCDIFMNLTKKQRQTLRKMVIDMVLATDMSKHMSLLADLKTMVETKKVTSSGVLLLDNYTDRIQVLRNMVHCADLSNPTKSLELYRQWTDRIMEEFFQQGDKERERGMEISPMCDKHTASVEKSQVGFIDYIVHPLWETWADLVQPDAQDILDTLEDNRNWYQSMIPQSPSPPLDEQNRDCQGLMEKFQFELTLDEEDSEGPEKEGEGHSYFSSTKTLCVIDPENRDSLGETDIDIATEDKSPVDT
Chain of Glucocorticoid receptor (Homo sapiens) (P04150 whole entry, looked up, the tested form may be a part): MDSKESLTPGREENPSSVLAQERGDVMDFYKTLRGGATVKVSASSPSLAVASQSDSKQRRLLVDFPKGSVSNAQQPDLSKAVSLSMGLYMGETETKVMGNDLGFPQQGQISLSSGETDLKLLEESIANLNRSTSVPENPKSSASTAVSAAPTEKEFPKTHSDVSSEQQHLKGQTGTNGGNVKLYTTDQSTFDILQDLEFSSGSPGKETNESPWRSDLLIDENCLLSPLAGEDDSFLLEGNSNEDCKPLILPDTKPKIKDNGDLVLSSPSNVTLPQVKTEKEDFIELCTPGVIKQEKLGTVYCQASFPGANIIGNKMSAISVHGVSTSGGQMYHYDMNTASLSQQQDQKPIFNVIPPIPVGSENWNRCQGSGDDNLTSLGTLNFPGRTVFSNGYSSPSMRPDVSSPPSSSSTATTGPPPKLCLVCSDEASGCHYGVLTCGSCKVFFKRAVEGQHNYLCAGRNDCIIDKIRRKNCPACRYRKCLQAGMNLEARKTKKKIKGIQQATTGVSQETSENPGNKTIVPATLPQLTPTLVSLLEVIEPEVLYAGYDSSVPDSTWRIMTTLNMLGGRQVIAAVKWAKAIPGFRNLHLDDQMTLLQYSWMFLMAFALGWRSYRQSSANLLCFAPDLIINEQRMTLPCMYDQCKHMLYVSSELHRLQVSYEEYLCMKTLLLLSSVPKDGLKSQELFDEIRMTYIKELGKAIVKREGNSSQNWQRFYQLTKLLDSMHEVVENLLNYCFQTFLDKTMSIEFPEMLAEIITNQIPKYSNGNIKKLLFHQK
Chain of Ubiquitin carboxyl-terminal hydrolase 1 (Homo sapiens) (O94782 whole entry, looked up): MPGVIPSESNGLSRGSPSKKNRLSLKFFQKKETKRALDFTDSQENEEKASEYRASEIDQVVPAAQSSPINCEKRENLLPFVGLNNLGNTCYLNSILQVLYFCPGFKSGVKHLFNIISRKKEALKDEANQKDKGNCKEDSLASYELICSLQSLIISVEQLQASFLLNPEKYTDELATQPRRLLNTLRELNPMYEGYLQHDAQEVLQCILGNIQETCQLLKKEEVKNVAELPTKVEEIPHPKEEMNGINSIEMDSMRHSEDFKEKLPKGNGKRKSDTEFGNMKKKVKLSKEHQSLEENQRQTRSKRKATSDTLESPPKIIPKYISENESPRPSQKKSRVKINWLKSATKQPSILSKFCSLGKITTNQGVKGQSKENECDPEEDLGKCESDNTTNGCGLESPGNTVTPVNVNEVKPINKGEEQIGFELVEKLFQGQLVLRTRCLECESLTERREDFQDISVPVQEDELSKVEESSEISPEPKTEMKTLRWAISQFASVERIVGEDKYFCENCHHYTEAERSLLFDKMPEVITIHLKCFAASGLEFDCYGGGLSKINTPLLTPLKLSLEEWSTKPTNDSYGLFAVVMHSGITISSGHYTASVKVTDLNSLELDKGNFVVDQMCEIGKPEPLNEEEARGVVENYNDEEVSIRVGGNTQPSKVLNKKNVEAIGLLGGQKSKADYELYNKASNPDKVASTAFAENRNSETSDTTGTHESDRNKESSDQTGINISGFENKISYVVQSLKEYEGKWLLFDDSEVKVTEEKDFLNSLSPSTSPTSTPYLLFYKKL
Chain of Cytochrome P450 3A4 (Homo sapiens) (P08684 whole entry, looked up): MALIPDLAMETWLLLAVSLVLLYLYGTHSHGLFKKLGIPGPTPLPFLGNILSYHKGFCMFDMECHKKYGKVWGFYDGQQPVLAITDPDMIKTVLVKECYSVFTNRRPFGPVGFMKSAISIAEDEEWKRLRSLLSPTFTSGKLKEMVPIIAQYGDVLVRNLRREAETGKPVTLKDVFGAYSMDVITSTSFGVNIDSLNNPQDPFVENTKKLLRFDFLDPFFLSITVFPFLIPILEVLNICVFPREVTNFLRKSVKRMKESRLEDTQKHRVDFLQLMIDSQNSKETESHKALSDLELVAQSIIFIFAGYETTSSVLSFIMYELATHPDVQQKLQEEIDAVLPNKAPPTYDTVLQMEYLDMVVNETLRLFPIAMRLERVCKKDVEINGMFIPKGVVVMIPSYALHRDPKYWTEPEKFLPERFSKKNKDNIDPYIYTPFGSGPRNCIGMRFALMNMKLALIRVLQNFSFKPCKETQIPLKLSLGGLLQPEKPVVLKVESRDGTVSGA
Chain of Cytochrome P450 1A2 (Homo sapiens) (P05177 whole entry, looked up): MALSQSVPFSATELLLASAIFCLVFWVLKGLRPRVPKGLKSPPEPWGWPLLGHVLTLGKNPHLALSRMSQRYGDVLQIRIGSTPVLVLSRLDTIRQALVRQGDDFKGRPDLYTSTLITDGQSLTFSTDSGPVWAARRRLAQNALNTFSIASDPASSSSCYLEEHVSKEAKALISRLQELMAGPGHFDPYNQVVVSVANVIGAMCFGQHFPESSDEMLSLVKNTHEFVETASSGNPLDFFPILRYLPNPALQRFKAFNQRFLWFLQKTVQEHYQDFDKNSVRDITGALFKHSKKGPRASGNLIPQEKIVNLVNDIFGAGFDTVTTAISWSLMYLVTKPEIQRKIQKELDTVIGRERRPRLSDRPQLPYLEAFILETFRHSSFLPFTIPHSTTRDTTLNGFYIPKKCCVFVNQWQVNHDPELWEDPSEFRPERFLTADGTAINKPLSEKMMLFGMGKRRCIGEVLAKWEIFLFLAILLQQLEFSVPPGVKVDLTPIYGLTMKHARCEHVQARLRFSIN
Chain of Cytochrome P450 2C19 (Homo sapiens) (P33261 whole entry, looked up): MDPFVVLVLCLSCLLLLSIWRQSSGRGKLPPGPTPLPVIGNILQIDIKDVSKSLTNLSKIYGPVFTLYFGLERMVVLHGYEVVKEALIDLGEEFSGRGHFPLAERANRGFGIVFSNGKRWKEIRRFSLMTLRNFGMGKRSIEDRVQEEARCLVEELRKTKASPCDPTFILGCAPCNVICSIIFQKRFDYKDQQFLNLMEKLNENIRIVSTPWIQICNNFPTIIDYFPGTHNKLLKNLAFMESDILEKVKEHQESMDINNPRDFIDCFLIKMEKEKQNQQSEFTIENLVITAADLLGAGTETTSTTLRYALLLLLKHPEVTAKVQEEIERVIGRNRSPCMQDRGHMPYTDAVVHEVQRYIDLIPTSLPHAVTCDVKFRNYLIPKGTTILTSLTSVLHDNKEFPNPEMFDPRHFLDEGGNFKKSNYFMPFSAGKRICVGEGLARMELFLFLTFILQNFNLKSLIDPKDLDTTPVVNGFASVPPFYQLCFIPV

CS(=O)(=O)N1CCC2(CCCN(c3cccc(-c4ccccc4)c3)C2)CC1
-3.01%: max response [9, 19]
inactive: Potency [1] > 11.4 µM | activity change, negative = inhibition [2] -13.4% | activity change, negative = inhibition [3] 0.269% | activity, negative = inhibition [4] -0.955% | Potency [5] > 46 µM | Potency [6] | Potency [7] | activation [8] -18.3% | activity change, negative = inhibition [9] -12% | outcome [10]
12.1%: max response [9, 18]

CC(C)CN1CC2(CCN(C(=O)c3ccco3)CC2)C1
7.7%: max response [9, 19]
inactive: Potency [1] > 11.4 µM | activity change, negative = inhibition [2] 6.73% | activity, negative = inhibition [4] -3.41% | Potency [5] > 46 µM | Potency [6] | Potency [7] | activity change, negative = inhibition [9] -2.08% | outcome [10]
8.53%: max response [9, 18]

CS(=O)(=O)N1CCC2(CC1)CN(Cc1ccc(C#N)cc1)C2
inactive: Potency [1] > 11.4 µM | activity change, negative = inhibition [2] -16.8% | activity change, negative = inhibition [3] -16.5% | Potency [5] > 46 µM | Potency [6] | Potency [7] | activity change, negative = inhibition [9] 4.04% | outcome [10]
16.5%: max response [9, 19]
9.72%: max response [9, 18]

CC(=O)N1CCC[C@@]2(CCN(Cc3ccc(C#N)cc3)C2)C1
8.41%: max response [9, 19]
inactive: Potency [1] > 11.4 µM | activity change, negative = inhibition [2] -11.7% | activity change, negative = inhibition [3] 2.49% | Potency [5] > 46 µM | Potency [6] | Potency [7] | activity change, negative = inhibition [9] 2.62% | outcome [10]
7.32%: max response [9, 18]

COc1ccc(C(=O)N2CCC3(CCCN(c4ccccc4)C3)CC2)cc1
1.98%: max response [9, 18]
-15%: max response [9, 19]
inactive: Potency [1] > 11.4 µM | activity change, negative = inhibition [2] -1.35% | activity, negative = inhibition [4] -0.767% | Potency [5] > 46 µM | Potency [6] | Potency [7] | activity change, negative = inhibition [9] -17.3% | outcome [10]

CC(=O)N1CCC2(CCCN(c3ccncc3)C2)CC1
inactive: Potency [1] > 11.4 µM | activity change, negative = inhibition [2] -16.6% | activity, negative = inhibition [4] -5.29% | Potency [5] > 46 µM | Potency [6] | Potency [7] | activity change, negative = inhibition [9] 4.08% | outcome [10]
1.51%: max response [9, 18]
7.47%: max response [9, 19]

COc1ccccc1CNc1ncncc1-c1ccccc1C
active: Potency [11] 7.94 µM | Potency [14] 3.98 µM
5.51%: max response [9, 19]
-3.12%: max response [9, 18]
inactive: Potency [1] > 11.4 µM | activity change, negative = inhibition [3] -19.5% | activity, negative = inhibition [4] 12.8% | Potency [12] > 46 µM | Potency [5] > 46 µM | Potency [6] | Potency [7] | Potency [13] | Potency [15] | outcome [16] | activity change, negative = inhibition [9] 9.38% | Potency [17] | outcome [10]
